Experimental data reported in PubChem BioAssay (EPA / NIEHS).
The source made the active and inactive calls. How the source made its calls: active means hit-call score of the fitted dose curve at least 0.9, where 1 is the maximum; inactive means score below 0.9.

These molecules were tested on HGF (gene 3082) (assay: LTEA_HepaRG_HGF: Life Technologies and Expression Analysis (LTEA) Assay for Hepatocyte Growth Facto (HGF) using HepaRG (AID 2283505)). Details: mRNA level, 48 h; actives raise or lower the signal.
Protocol: LTEA_HepaRG is a cell based, multiplexed-readout assay that uses HepaRG, a human liver cell line, with measurements taken at 48 hours after chemical dosing on a 96-well plate.LTEA_HepaRG_HGF is one of 102 assay component(s) measured in the LTEA HepaRG cell culture assay. It is a marker of Cell proliferation, survival, death.Data from the assay component LTEA_HepaRG_HGF was analyzed into 1 endpoint. This assay endpoint, LTEA_HepaRG_HGF, was analyzed with bidirectional fitting relative to DMSO as the negative control and baseline of activity. Using a type of inducible reporter, measures of mRNA induction for gain or loss-of-signal activity can be used to understand regulation of transcription factor activity. To generalize the intended target to other relatable targets, this assay endpoint is annotated to the growth factor intended target family, where the subfamily is hepatocyte growth factor.
A total of 1060 chemcials from the ToxCast library were tested in eight-point concentration-response experiments. Cell culture and cytotoxicity assays were conducted at Thermo Fisher Scientific's Custom Services facility (Madison, WI). A single lot of human HepaRG cells (Thermo Fisher Scientific, Frederick, MD) was used for the cell culture experiments. 96-well format collagen type I coated plates of human HepaRG cells were prepared using established methods. Briefly, cryopreserved HepaRG cells were thawed, plated at a density of approximately 100,000 cells/well in HepaRG Thaw, Plate, and General Purpose media (HPRG770, Thermo Fisher Scientific), and incubated for 48 hours. 0.5% DMSO was selected as vehicle control to balance the requisite need of DMSO in HepaRG cultures to maintain differentiation (for example, baseline metabolism, proportions of hepatocytes vs. cholangiocytes), while enabling further hepatic receptor pathway activation (for example, PXR and CAR) in response to chemical exposure. 48 hours after plating, the culture medium was replaced with HepaRG Serum-Free Incudtion Media. Cells were exposed to each test chemical in duplicate and maintained in CO2 incubators for another 48 hours. Chemical plates were thawed to room temperature and 200x concentrations of treatment groups were prepared. 8-point conentration-reponse curves were made with the highest exposure at 100 uM, followed by half-log dilutions, all in 0.5% DMSO. Each test plate contained variouse controls, induction positive controls (1mM phenobarbital), cytotoxicity positive controls ([…] aflatoxin B1), vehicle controls (0.5% DMSO), and total lysis controls (0.5% DMSO). Cell morphology images were taken using an Essen IncuCyte FLR automated microscope, with six 96-well plates imaged in about 24 minutes. Images were captured and exported and JPEG files. Spent culture media was transfered to black-well plates for the LDH assay, and remaining media was sorted at -80 C for later use. Cells were treated with RLT buffer and frozen until shipped for gene expression analysis. Total RNA was isolated from the cell suspension in 75 uL of Buffer RLT (Qiagen, Germantown, MD 20874) by Quintiles/Expression Analysis (Durham, NC) using a custom isolation procedure. Total RNA from each plate well was transferred to a preamplification plate. Fluidigm's 96.96 Dynamic ArrayTM (Fluidigm, Amsterdam, the Netherlands) technology was used for gene expression analyses by quantitative reverse transcription polymerase chain reaction (qRT-PCR, performed by Quintiles/Expression Analysis, Durham, NC)89. Standard TaqManTM Assays (Applied Biosystems/ThermoFisher Scientific, Foster City, CA) were used to assess the expression of 93 genes selected based on their selectivity and sensitivity to important hepatic receptors known to be modulated by environmental chemicals; importance in human hepatocyte functionality; and hepatotoxicity. […]

Compound | outcome
Clc1cccc(Cl)c1Cl | inactive
CCCCCCCCCCCCc1cccc(S(=O)(=O)O)c1 | inactive
Cc1cc(C)cc(C)c1 | inactive
Oc1cc(Cl)c(Cl)cc1Cl | inactive
N#Cc1cccnc1 | inactive
O=C(N[C@H]1CN2CCC1CC2)c1ccc2c(c1)OCCO2 | inactive
CC(C)(C)c1ccccc1O | inactive
O=C(O)C1(c2ccc3c(c2)OC[C@H](Cc2ccc(-c4ccccc4)cc2)[C@H]3O)CCCC1 | inactive
Clc1cccc(Cl)c1 | inactive
OCCN(CCO)CCO | inactive
CC(C)O.CC(C)O.OCCN(CCO)CCO.OCCN(CCO)CCO.[Ti] | inactive
CN(C)C(=S)S | inactive
COc1ccccc1N | inactive
